Results as given in PubChem BioAssay (Tox21).
Unmarked numbers belong to inactive results. Results filed as inconclusive are left out. Entries that show only a call come without a potency. Activity calls are given as the source filed them. Unless noted, calls follow the shape of the dose curve; as a rule, active = well fitted curve in the direction sought with a large enough effect in the repeat runs; inconclusive = weak or mixed curves; inactive = no such curve, though single readings can be large; an effect the other way counts as inactive or inconclusive.

Columns and labels:
[1] = molecular target: Thyrotropin-releasing hormone receptor (Homo sapiens) (UniProt P34981); assay: qHTS assay to identify small molecule agonists of the thyrotropin-releasing hormone receptor (TRHR) signaling pathway (AID 1346891; calls by dose curve; also: series mostly up to about 58 µM)
Method in brief: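 Agonist-mode intracellular calcium readout: kinetic fluorescence over 3 min at 1 s intervals after compound addition to TRHR-HEK293 cells (18 h seeded, 2 h dye-loaded at 37 C). Fifteen concentrations, triplicates.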

[2] = Human pregnane X receptor (PXR) small molecule agonists, qHTS cell viability counter screen (AID 1346977); also: nearly all actives have a fitted effect of over 50% in size
Method in brief: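 Same-well viability read: CellTiter-Fluor added after 23 hr compound exposure, fluorescence measured 1 hr later. Cells were PXR-Luc HepG2 seeded at 2,000/well in 5% charcoal-stripped FBS medium, rested 5 hr before dosing at 37 C.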

[3] = Caspase-3/7 induction in HepG2 cells by small molecules, qHTS assay (AID 1346978); also: nearly all actives have a fitted effect of over 15% in size
Method in brief: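 Wild-type HepG2 cells (2,000/well) were settled 5 h at 37 C, 5% CO2, then exposed to compounds in DMSO for 17 h. Caspase-3/7 activity was read by luminescence 30 min after adding Caspase-Glo 3/7 reagent at room temperature.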

[4] = Caspase-3/7 induction in CHO-K1 cells by small molecules, qHTS cell viability counter screen (AID 1346979); also: nearly all actives have a fitted effect of over 35% in size
Method in brief: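 Cytotoxicity counter screen: CellTiter-Fluor added to compound-treated wild-type CHO-K1 cells at 16 h (37C, 5% CO2), fluorescence measured 1 h later; same wells as caspase-3/7 measurement.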

[5] = Caspase-3/7 induction in CHO-K1 cells by small molecules, qHTS assay (AID 1346980); also: nearly all actives have a fitted effect of over 15% in size
Method in brief: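 Wild-type cells were seeded at 1,500 per well and settled 5 hr at 37 C, 5% CO2, then exposed to DMSO-dissolved compounds for 17 hr. Caspase-Glo 3/7 reagent was added, and luminescence was read after 30min at room temperature.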

[6] = Caspase-3/7 induction in HepG2 cells by small molecules, qHTS cell viability counter screen (AID 1346981); also: series mostly up to about 92 µM; nearly all actives have a fitted effect of over 30% in size
Method in brief: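 Cell viability is measured as a cytotoxicity counter screen alongside the Caspase-Glo 3/7 readout in identical wells. Wild-type HepG2 cells are treated with test compounds for 16 hr at 37 C before CellTiter-Fluor addition and a 1-hr incubation.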

[7] = molecular target: Cytochrome P450 2D6 (Homo sapiens) (UniProt P10635); assay: Cytochrome P450 Family 2 Subfamily D Member 6 (CYP2D6) small molecule antagonists: luciferase reporter qHTS assay (AID 1671196); also: nearly all actives have a fitted effect of over 50% in size; also: potency is read from the fitted curve at half-maximal effect
Method in brief: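 Enzyme and proluciferin substrate were first combined with test chemical for 10 min at room temperature. Adding NADPH regeneration solution started a 1 h reaction, stopped with luciferin detection reagent and read by luminescence 20 min later.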

[8] = molecular target: Cytochrome P450 2C19 (Homo sapiens) (UniProt P33261); assay: Cytochrome P450 Family 2 Subfamily C Member 19 (CYP2C19) small molecule antagonists: luciferase reporter qHTS assay (AID 1671197); also: nearly all actives have a fitted effect of over 65% in size; also: potency is read from the fitted curve at half-maximal effect
Method in brief: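 P450-Glo CYP2C19 system: enzyme-substrate mix with compound 10 min at room temperature, then NADPH regeneration solution, 1 h at 37C. Proluciferin-to-luciferin conversion detected by luminescence after 20 min with detection reagent; ketoconazole as positive control.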

[9] = molecular target: Cytochrome P450 2C9 (Homo sapiens) (UniProt P11712); assay: Cytochrome P450 Family 2 Subfamily C Member 9 (CYP2C9) small molecule antagonists: luciferase reporter qHTS assay (AID 1671198); also: nearly all actives have a fitted effect of over 50% in size; also: potency is read from the fitted curve at half-maximal effect
Method in brief: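 CYP2C9 activity was measured with a P450-Glo proluciferin substrate. Enzyme–substrate mix was held with compound for 10 min at room temperature, then NADPH regeneration solution was added for 1 h at 37C. Luciferin product was read as luminescence.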

[10] = molecular target: Cytochrome P450 1A2 (Homo sapiens) (UniProt P05177); assay: Cytochrome P450 Family 1 Subfamily A Member 2 (CYP1A2) small molecule antagonists: luciferase reporter qHTS assay (AID 1671199); also: nearly all actives have a fitted effect of over 50% in size; also: potency is read from the fitted curve at half-maximal effect
Method in brief: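 Compounds were incubated with CYP1A2 and a luminogenic proluciferin substrate for 10 min at room temperature before the reaction was started with NADPH regeneration solution. After 1 h, detection reagent was added and light output, proportional to CYP activity, was recorded.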

[11] = molecular target: Voltage-gated inwardly rectifying potassium channel KCNH2 (Homo sapiens) (UniProt Q12809); assay: Human Ether-a-go-go-Related Gene (hERG) channel small molecule antagonists: fluorescence cell-based qHTS assay (AID 1671200)
Method in brief: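 Thallium flux as potassium surrogate: FluxOR II dye loaded 1 h at room temperature into hERG-expressing U2OS cells, then stimulus buffer added after 10 min. Kinetic 480 nm excitation/540 nm emission read, 2 min.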

[12] = molecular target: Cytochrome P450 3A4 (Homo sapiens) (UniProt P08684); assay: Cytochrome P450 Family 3 Subfamily A Member 4 (CYP3A4) small molecule antagonists: luciferase reporter qHTS assay (AID 1671201); also: nearly all actives have a fitted effect of over 50% in size; also: potency is read from the fitted curve at half-maximal effect
Method in brief: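 Recombinant human CYP3A4 converts a proluciferin substrate to luciferin over 1 h at room temperature after NADPH regeneration solution is added (compound preincubated 10 min); detection reagent stops reaction, luminescence read 20 min later as relative units.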

[13] = molecular target: Nuclear receptor subfamily 1 group I member 2 (Homo sapiens) (UniProt O75469); assay: Human pregnane X receptor (PXR) small molecule agonists, qHTS assay (AID 1346982); also: nearly all actives have a fitted effect of over 35% in size; also: potency is read from the fitted curve at half-maximal effect
Method in brief: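 Cells: HepG2 stably carrying PXR-Luc. Medium held 5% charcoal-stripped FBS. Compounds in DMSO added after 5 hr plating, incubated 24 hr, then luminescence quantified with ONE-Glo.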

[14] = molecular target: Nuclear receptor subfamily 1 group I member 2 (Rattus norvegicus) (UniProt Q9R1A7); assay: Rat pregnane X receptor (rPXR) activation by small molecules, qHTS assay (AID 1346983); settings: rPXR luciferase reporter cells, One-Glo luminescence, 24 h; max activation: hits give high values; also: nearly all actives have a fitted effect of over 20% in size
Method in brief: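 Cell-based rPXR luciferase reporter assay, 2,000 cells per well, rested 5hr at 37 C before compound addition in DMSO, then 24 hr at 37 C. One-Glo reagent was added and luminescence read after 30 min at room temperature.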

[15] = molecular target: Nuclear receptor subfamily 1 group I member 2 (Homo sapiens) (UniProt O75469); assay: CYP3A4 induction through human pregnane X receptor (PXR) by small molecules, qHTS assay (AID 1346984); also: nearly all actives have a fitted effect of over 40% in size
Method in brief: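 Quantitative HTS in DPX-2 cells, i.e. HepG2 transfected with PXR response element and CYP3A4-promoter luciferase. Compounds in DMSO incubated 24hr at 37C; then P450-Glo CYP3A4 substrate, 3uM final, 3hr; One-Glo luminescence.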

[16] = molecular target: Nuclear receptor subfamily 1 group I member 2 (Homo sapiens) (UniProt O75469); assay: Human pregnane X receptor (PXR) activation by small molecules, qHTS assay (AID 1346985); also: nearly all actives have a fitted effect of over 40% in size
Method in brief: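 DPX-2 cells (HepG2 co-transfected with a PXR response element and a CYP3A4-promoter luciferase construct) were seeded at 2,000 per well, rested 5 hr at 37C, then exposed to DMSO-dissolved compounds for 24 hr. Activation was read as luciferase luminescence.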

Sequence of Cytochrome P450 3A4 (Homo sapiens) (P08684 whole entry, looked up): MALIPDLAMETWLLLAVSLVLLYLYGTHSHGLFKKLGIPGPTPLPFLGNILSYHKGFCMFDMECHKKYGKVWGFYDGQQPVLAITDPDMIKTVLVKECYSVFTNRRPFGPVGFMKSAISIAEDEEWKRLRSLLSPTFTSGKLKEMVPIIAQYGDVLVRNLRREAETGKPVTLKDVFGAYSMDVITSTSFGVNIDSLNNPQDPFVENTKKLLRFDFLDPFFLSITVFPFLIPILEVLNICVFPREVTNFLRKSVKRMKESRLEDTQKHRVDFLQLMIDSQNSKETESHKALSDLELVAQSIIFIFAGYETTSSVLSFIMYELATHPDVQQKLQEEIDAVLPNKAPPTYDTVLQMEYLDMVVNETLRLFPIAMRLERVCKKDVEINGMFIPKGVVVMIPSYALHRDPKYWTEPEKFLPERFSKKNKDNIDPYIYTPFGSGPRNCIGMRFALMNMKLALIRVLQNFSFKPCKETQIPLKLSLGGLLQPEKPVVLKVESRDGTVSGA
Sequence of Nuclear receptor subfamily 1 group I member 2 (Homo sapiens) (O75469 whole entry, looked up): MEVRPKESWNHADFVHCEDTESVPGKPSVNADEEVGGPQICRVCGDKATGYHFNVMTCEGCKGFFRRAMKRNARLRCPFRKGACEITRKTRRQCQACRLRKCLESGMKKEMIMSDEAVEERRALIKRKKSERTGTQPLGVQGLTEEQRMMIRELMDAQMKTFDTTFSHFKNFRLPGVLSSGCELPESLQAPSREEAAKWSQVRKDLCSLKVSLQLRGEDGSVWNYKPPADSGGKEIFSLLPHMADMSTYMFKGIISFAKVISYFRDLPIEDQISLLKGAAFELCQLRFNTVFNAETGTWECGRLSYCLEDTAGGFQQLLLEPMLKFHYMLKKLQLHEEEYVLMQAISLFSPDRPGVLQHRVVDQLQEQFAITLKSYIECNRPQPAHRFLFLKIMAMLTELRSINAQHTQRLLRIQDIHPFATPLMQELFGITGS
Sequence of Thyrotropin-releasing hormone receptor (Homo sapiens) (P34981 whole entry, looked up): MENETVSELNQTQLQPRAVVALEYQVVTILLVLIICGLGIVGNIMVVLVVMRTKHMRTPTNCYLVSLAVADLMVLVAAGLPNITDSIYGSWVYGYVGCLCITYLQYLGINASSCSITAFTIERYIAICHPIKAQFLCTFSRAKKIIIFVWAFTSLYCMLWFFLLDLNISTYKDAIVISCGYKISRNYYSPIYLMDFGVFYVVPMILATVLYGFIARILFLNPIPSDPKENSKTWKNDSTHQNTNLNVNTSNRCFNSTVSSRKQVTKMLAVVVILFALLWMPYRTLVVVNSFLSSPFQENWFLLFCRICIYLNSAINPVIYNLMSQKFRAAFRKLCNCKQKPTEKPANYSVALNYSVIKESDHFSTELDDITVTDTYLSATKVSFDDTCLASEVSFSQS
Sequence of Cytochrome P450 2C19 (Homo sapiens) (P33261 whole entry, looked up): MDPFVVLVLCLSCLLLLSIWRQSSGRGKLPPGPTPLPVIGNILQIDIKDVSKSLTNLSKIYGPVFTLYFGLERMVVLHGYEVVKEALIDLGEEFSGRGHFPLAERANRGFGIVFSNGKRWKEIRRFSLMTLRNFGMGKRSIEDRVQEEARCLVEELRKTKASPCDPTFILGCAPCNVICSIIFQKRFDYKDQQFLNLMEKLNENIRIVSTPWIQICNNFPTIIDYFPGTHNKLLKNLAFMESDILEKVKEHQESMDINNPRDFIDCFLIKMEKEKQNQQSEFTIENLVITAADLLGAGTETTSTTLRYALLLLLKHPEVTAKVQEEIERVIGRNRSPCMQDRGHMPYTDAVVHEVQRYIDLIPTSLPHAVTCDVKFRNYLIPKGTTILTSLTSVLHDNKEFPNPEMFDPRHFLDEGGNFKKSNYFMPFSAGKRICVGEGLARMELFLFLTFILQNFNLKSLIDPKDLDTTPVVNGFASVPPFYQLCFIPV
Sequence of Cytochrome P450 2D6 (Homo sapiens) (P10635 whole entry, looked up): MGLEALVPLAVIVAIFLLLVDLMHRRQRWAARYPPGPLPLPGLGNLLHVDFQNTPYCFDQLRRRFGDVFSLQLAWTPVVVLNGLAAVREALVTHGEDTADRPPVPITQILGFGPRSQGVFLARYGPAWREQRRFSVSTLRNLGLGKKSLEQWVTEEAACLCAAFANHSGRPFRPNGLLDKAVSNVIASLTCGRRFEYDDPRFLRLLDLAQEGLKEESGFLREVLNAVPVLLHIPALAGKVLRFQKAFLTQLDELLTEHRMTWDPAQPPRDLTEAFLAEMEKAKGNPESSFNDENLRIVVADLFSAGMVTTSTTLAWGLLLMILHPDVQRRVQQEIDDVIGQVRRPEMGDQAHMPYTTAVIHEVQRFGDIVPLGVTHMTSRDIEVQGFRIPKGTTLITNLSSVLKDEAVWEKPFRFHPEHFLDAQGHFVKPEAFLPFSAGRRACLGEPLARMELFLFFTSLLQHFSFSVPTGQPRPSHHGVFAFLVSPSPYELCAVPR
Sequence of Cytochrome P450 2C9 (Homo sapiens) (P11712 whole entry, looked up): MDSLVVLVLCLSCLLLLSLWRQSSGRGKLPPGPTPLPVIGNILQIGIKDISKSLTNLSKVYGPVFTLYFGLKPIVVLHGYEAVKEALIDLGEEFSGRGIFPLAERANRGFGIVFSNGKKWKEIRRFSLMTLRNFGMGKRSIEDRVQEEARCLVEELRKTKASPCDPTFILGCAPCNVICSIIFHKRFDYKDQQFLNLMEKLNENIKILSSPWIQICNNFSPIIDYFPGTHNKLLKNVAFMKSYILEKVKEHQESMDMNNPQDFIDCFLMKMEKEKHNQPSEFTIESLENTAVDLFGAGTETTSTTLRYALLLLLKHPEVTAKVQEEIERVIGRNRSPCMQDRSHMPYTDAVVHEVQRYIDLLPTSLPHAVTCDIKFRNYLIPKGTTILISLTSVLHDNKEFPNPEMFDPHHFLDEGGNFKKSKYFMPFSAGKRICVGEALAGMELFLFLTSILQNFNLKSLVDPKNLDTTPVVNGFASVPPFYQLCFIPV
Sequence of Cytochrome P450 1A2 (Homo sapiens) (P05177 whole entry, looked up): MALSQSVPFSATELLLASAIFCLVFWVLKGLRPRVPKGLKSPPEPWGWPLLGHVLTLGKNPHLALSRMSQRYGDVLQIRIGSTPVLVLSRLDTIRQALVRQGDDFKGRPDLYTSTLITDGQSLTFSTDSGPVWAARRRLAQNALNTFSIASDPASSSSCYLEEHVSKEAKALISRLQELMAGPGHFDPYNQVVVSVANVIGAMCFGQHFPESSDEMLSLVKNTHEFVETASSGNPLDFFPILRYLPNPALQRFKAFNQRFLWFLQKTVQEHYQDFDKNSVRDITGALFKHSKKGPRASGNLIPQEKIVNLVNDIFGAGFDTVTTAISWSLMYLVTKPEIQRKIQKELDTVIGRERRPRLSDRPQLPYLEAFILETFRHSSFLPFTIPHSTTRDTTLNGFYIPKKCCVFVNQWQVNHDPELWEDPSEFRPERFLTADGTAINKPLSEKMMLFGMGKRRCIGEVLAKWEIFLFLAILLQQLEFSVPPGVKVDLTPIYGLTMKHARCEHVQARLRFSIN
Sequence of Voltage-gated inwardly rectifying potassium channel KCNH2 (Homo sapiens) (Q12809 whole entry, looked up): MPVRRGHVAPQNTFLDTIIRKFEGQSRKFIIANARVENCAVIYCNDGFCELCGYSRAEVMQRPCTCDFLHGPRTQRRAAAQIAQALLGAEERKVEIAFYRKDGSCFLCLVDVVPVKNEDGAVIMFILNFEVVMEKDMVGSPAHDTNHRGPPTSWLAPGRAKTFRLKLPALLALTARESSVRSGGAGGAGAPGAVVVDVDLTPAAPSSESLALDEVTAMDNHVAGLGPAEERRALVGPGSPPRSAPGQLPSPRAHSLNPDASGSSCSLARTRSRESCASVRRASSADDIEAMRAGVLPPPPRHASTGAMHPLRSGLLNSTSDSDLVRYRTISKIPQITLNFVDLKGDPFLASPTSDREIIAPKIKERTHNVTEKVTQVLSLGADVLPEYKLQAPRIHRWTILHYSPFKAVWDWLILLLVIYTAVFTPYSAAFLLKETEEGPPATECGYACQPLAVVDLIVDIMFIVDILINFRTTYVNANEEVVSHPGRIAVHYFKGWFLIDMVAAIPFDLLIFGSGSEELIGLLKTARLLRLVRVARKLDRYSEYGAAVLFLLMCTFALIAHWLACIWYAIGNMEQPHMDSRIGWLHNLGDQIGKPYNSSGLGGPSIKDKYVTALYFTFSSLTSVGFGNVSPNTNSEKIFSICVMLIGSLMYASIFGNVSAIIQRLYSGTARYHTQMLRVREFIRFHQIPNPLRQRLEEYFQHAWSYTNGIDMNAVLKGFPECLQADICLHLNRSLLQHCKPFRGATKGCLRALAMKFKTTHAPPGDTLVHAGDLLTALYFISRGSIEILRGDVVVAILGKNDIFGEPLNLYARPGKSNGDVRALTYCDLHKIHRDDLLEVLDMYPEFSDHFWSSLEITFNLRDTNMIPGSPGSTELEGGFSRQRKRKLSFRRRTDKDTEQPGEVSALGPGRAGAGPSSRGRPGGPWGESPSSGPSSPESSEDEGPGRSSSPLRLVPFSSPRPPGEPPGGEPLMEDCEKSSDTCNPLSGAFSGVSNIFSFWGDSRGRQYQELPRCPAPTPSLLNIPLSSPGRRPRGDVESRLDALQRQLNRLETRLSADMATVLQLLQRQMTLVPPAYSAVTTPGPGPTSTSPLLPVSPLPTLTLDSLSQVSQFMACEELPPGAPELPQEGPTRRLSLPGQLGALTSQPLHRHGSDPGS
Sequence of Nuclear receptor subfamily 1 group I member 2 (Rattus norvegicus) (Q9R1A7 whole entry, looked up): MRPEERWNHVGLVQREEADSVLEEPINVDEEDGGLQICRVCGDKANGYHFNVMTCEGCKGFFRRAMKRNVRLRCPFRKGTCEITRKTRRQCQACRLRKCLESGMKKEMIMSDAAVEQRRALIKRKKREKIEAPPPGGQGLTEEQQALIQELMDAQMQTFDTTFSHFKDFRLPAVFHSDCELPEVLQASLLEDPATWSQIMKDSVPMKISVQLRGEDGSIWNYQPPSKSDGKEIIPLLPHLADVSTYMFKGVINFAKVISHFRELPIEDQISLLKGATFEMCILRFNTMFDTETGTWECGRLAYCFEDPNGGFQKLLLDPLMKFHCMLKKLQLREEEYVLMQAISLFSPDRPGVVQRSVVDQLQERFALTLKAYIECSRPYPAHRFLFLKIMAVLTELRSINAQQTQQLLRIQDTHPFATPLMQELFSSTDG

Row | SMILES | outcome [1] | Potency [2] | outcome [3] | Potency [4] | outcome [5] | outcome [6] | Potency [7] | Potency [8] | Potency [9] | Potency [10] | Potency [11] | Potency [12] | Potency [13] | max activation [14] [%] | Potency [15] | Potency [16]
1 | CCC(=O)/C=C/c1ccc(OC)cc1 | inactive | inactive | inactive | inactive | inactive | inactive | inactive | 12.6 µM (active) | 39.9 µM (active) | 20 µM (active) | inactive | inactive |  |  |  | 
2 | CCCCCCOC(=O)c1ccccc1O | inactive | inactive | inactive | inactive | inactive | inactive | inactive | inactive |  |  |  | inactive |  |  |  | 
3 | C#CC(O)C(CC)CCCC (configuration not stated) | inactive | inactive | inactive | inactive | inactive | inactive | inactive | 71 µM (active) |  | inactive | inactive |  |  |  |  | 
4 | COc1cccc(OC)c1 | inactive | inactive | inactive |  | inactive | inactive | inactive | inactive | inactive | inactive | inactive | inactive | inactive |  |  | 
5 | Cc1c(F)cc2c(=O)c(C(=O)O)cn3c2c1CCC3C (configuration not stated) | inactive | inactive | inactive |  | inactive | inactive | inactive | inactive | inactive | inactive | inactive | inactive | inactive |  |  | 
6 | CCC(C)(C)C1CCC(OC)CC1 (configuration not stated) | inactive | inactive | inactive | inactive | inactive |  |  |  |  | inactive | inactive | inactive | 30.6 µM (active) |  |  | 
7 | C(=C(c1ccccc1)c1ccccc1)c1ccccc1 | inactive | inactive | inactive | inactive | inactive | inactive | inactive | 5.03 µM (active) |  |  |  | inactive |  |  |  | 
8 | CCCC(C)C(=O)O (configuration not stated) | inactive | inactive | inactive | inactive | inactive | inactive | 34.2 µM (active) | 34.2 µM (active) | 54.1 µM (active) | 68.2 µM (active) | inactive |  |  |  |  | 
9 | C=CCOc1nc(OCC=C)nc(OCC=C)n1 | inactive | inactive | inactive | inactive | inactive | inactive | 39.9 µM (active) |  | 15.9 µM (active) | 6.33 µM (active) | inactive | 12.6 µM (active) |  |  |  | 
10 | CCCOCC(C)OCC(C)O (configuration not stated) | inactive | inactive | inactive | inactive | inactive | inactive |  |  |  |  | inactive |  |  |  |  | 
11 | CCCc1ccccc1O | inactive | inactive | inactive | inactive | inactive |  | inactive | inactive |  |  | inactive | inactive | inactive |  |  | 
12 | CCC(=O)c1cccc(Cl)c1 | inactive | inactive | inactive | inactive | inactive | inactive | inactive | inactive | inactive | inactive | inactive | inactive |  |  |  | 
13 | CNc1ncnc2nc[nH]c12 | inactive | inactive | inactive |  | inactive | inactive | inactive | inactive | inactive | inactive | inactive | inactive | 9.86 µM (active) |  |  | 
14 | CN(C)CCn1nnnc1SCC1=C(C(=O)O)N2C(=O)[C@@H](NC(=O)Cc3csc(N)n3)[C@H]2SC1 | inactive | inactive | inactive |  | inactive | inactive |  |  | inactive | inactive | inactive | inactive | inactive | 14.1 | inactive | inactive
15 | O=C(O)c1cccc(C(=O)O)n1 | inactive | inactive | inactive | inactive | inactive | inactive | inactive |  | inactive |  | inactive | inactive |  |  |  | 
16 | COc1nc(C)nc(N)n1 | inactive | inactive | inactive |  | inactive | inactive | inactive | inactive | inactive | inactive | inactive | inactive | inactive |  |  | 
17 | Nc1ccc2cc(S(=O)(=O)O)ccc2c1 | inactive | inactive | inactive | inactive | inactive | inactive | 39.9 µM (active) |  |  |  | inactive | inactive |  |  |  | 
18 | O=C(O)C1CCC1 | inactive | inactive | inactive | inactive | inactive | inactive | inactive | inactive | inactive | inactive | inactive | inactive |  |  |  | 
19 | Nc1ncnc2c1ncn2Cc1c(F)cccc1Cl | inactive | inactive | inactive | inactive | inactive | inactive | inactive | inactive | inactive | inactive | inactive | inactive |  |  |  | 
20 | CCCCOCC(C)OCC(C)O (configuration not stated) | inactive | inactive | inactive |  | inactive | inactive | 29 µM (active) | inactive | inactive | inactive | inactive | inactive | 27.9 µM (active) |  |  | 
21 | OC1OC[C@@H](O)[C@H](O)[C@H]1O (some centres not stated) | inactive | inactive | inactive | inactive | inactive | inactive | inactive | inactive | inactive | inactive | inactive | inactive |  |  |  | 
22 | C=C[Si](OC)(OC)OC | inactive | inactive | inactive | inactive | inactive | inactive | inactive | inactive |  | 34.2 µM (active) | inactive | inactive |  |  |  | 
23 | O=C(O)c1ccccc1-c1ccc(C(F)(F)F)cc1 | inactive | inactive | inactive |  | inactive | inactive | inactive | inactive |  |  | inactive | inactive | inactive | -1.61 | inactive | inactive
